This is one part of a sample in which hits are shown more often than they occur.
Shiga inhibitor = blocks Shiga toxin action in Vero cells. AID 2315. 9.2% of 290,000 active. inhibition, % at 38.7 µM. Vero cells, Shiga toxin protein synthesis inhibition reporter; in the data active = inhibition mostly above about 28%, no sharp cut-off; inactive = mostly below about 43%; also: 0% is about no effect
Tb PYK inh = blocks Trypanosoma brucei pyruvate kinase; 0.12% of 410,000 active; Potency, µM (highest dose often 76.8 µM), inactives show top-dose activity, negative = inhibition, usual class: inhibitors; Q57TT1; TbPYK enzyme, Kinase-Glo Plus ATP luminescence, 45 min; also: potency is read from the fitted curve at half-maximal effect; % is scaled to controls: 0 for no effect and ±100 for the full control effect; nearly all actives have a fitted effect of over 50% in size
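T. brucei PYK with substrate was exposed to pin-transferred compounds across a concentration series, then started with 130 uM ADP (final). After 45 min at room temperature, Kinase-Glo Plus luminescence was read, normalized and curve-fitted.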
FBPA Giardia inh = inhibitors of Giardia lamblia fructose-1,6-bisphosphate aldolase. A8B2U2. purified Giardia FBPA. Potency, µM (doses to about 59.6 µM), inactives show at the highest dose activity, negative = inhibition, most hits filed as inhibitors. 0.71% of 290,000 active. AID 2451; also: potency is read from the fitted curve at half-maximal effect; % is scaled to controls: 0 for no effect and ±100 for the full control effect; nearly all actives have a fitted effect of over 55% in size
Target sequence (A8B2U2 whole entry, looked up): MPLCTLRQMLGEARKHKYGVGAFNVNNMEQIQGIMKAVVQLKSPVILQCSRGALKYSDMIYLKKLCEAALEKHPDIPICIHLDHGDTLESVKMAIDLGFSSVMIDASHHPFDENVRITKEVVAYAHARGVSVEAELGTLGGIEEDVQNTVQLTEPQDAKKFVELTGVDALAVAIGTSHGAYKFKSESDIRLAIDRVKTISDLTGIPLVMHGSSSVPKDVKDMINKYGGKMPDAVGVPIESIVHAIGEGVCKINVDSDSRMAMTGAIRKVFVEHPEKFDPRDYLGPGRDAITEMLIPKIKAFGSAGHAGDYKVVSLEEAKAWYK
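Giardia FBPA (40 nM reagent) was preincubated 10 min at RT with compound (up to 57.5 uM final), then substrate plus GAPDH/TPI/NAD/arsenate coupling system with diaphorase/resazurin was added; resorufin fluorescence (525/598 nm) was read after 20 min.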
Sm TGR inh = inhibitors of Schistosoma mansoni thioredoxin glutathione reductase | purified TGR, DTNB reduction, TNB absorbance 405 nm | Potency, µM (doses to about 114 µM), for the others: top-dose activity change, negative = inhibition, most hits filed as inhibitors | 3% of 360,000 active; also: potency is read from the fitted curve at half-maximal effect; % is scaled to controls: 0 for no effect and ±100 for the full control effect; nearly all actives have a fitted effect of over 60% in size
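First, TGR (20 nM dispensed) and NADPH were mixed with compound. Second, a 15 min room-temperature incubation followed. Third, further NADPH and then DTNB were added to start the reaction. Finally, TNB absorbance was monitored kinetically.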
LmPK inh = LmPK (Leishmania mexicana) enzyme inhibition; Q27686; purified LmPK, Kinase-Glo ATP luminescence, 1 h; Potency, µM (series often up to 57.5 µM), without a hit: at the top dose activity change, negative = inhibition, most hits filed as inhibitors; 0.37% of 290,000 active; also: potency is read from the fitted curve at half-maximal effect; % is scaled to controls: 0 for no effect and ±100 for the full control effect
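Screened at intermediate enzyme activity to detect both inhibitors and activators: LmPK at 0.1 nM, with a 0.5 nM enzyme column as activation reference. PEP 0.5 mM, ADP 0.1 mM; ATP detected by luminescence after 1 h.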
CHX counter = affects cycloheximide protein synthesis inhibition readout, counter-screen | cell reporter, cycloheximide protein synthesis inhibition counterscreen | max response, % | 12% of 300,000 active | AID 2314; in the data active = max response mostly above about 13%, no sharp cut-off; inactive = mostly below about 14%; also: read at 38.3 µM for the half of the compounds with a filed dose; 0% is about no effect
* marks the source's active call; other numbers are inactive results; ? = inconclusive; . = not tested or not shown; [ ] = remark or other dose. Unless noted, calls follow the shape of the dose curve; as a rule, active = well fitted curve in the direction sought with a large enough effect; inconclusive = small, poorly fitted or top-dose-only effect, or another doubt; inactive = no such curve, though single readings can be large; an effect the other way counts as inactive or inconclusive.

SMILES | Shiga inhibitor | Tb PYK inh | FBPA Giardia inh | Sm TGR inh | LmPK inh | CHX counter
O=C(CNc1ccccc1)N/N=C/c1cn(-c2ccccc2)nc1-c1ccccc1 | 54.3 | 6.5% | -0.6% | -1.2% | -1.1% | 9.7*
Clc1ccccc1CSc1cc2c(nn1)-c1ccccc1CC2 | 165.2* | 2.8% | 1.1% | 11.8% | 1.6% | 42.2*
O=C(CCc1ccccc1)Nc1ccc(Cl)cn1 | 134.1* | 3.5% | -7.4% | 6.8% | -0.4% | 46.0*
COC(=O)CCC(=O)OC1(C)C(=O)C2=CN(CC(C)C)C(c3ccc(OC)cc3)=CC2=C(Br)C1=O (stereo not drawn) | -1.8 | . | 0.998µM* | ? | -3.3%[11.5 µM] | -1.7
CCOC(=O)CC(=O)CSc1nc(-c2cccnc2)ccc1C#N | 15.1 | -13.7% | 4.0% | -3.0% | -14.8% | 14.5*
COc1ccccc1-n1cc(C(=O)NCC(=O)N2CCN(c3ccccn3)CC2)c2ccccc2c1=O | 13.7 | 1.9% | 0.5% | 6.8% | -3.6% | 16.0*
CC(C)(C)c1ccc(C(=O)N/C(=C\c2cccs2)C(=O)NCc2ccco2)cc1 | 55.3 | 9.7% | 0.6% | -32.8% | 3.5% | 32.7*
Cc1ccc(-n2c(C)cc(/C=c3/sc4nc5ccccc5n4c3=O)c2C)cc1 | 86.7* | -21.0% | 2.5% | -29.5% | 0.7% | 35.1*
O=C(Nc1ccc(OCC(F)(F)C(F)F)c(C(F)(F)F)c1)c1ccccc1 | . | -2.7% | . | . | . | .
CC(C)C(CCNC1CCN(C)CC1)c1ccc(Cl)cc1 (stereo not drawn) | -12.9 | 4.2% | ? | -17.1% | -4.2% | -5.4
Cc1cccc(C)c1NC(=O)COC(=O)c1ccc2[nH]c3c(c2c1)CCCC3 | -2.1 | 2.2% | 0.7% | . | 2.5% | 1.4
CC12C=CC(=O)C=C1CCC1C2=CCC2(C)C1CC[C@@H]2C(=O)CN1CCN(c2cc(N3CCCC3)nc(N3CCCC3)n2)CC1 (stereo partly drawn) | 20.0 | . | ? | . | . | -1.6
NC(=O)Cc1ccc(C(=O)c2ccccc2)s1 | 24.8 | 5.2% | 5.8% | -5.3% | -0.7% | 5.8
COc1ccc(NC(=S)NC(=O)c2ccccc2)cn1 | 132.0* | -3.6% | ? | 35.5µM* | -0.6% | 69.2*
O=c1[nH]c(=O)c2nc(Br)n(C3OC(CO)C(O)C3O)c2[nH]1 (stereo not drawn) | . | . | -5.5% | . | . | .
Cc1sc2c(c1C)CN(Cc1ccncc1)CN2C(=O)c1ccco1 | 64.1* | -7.1% | -6.8% | -28.4% | -3.1% | 41.3*
Cc1ccccc1NC(=O)Cn1c(=O)n(CCCCCC(=O)NCc2ccc3c(c2)OCO3)c(=O)c2sccc21 | . | -6.0% | . | -0.4% | . | .
COc1cccc(N2CCN(C(=O)c3cc4c(s3)-c3c(C)cccc3OC4)CC2)c1 | . | -12.0% | . | 5.9% | . | .
CCC(C)NC(=O)c1sc2ncccc2c1-n1c(C)ccc1C (stereo not drawn) | . | -3.2% | . | -3.5% | . | .
O=C1C(Cl)=C(N2CCCCC2)C(=O)N1c1ccccc1 | 13.0 | -3.2% | 7.1% | 1.7% | 4.2% | -1.2
COc1cc2cc(CNc3ccc(C)cc3)c(=O)n(CC(=O)Nc3ccc(C(C)C)cc3)c2cc1OC | . | -6.8% | . | -29.0% | . | .
CCc1ccc(N2NC(=O)/C(=C/C=C/c3ccco3)C2=O)cc1 | -3.2 | -7.5% | -7.6% | ? | -5.3% | -2.9
Cn1c(=S)n(/N=C/c2cccs2)c2ccccc21 | 46.1* | -9.4% | -6.4% | -8.0% | 2.9% | 25.3*
C=CCNC(=O)/C(=C\c1ccco1)NC(=O)c1ccco1 | -9.9 | -3.0% | 4.9% | -2.7% | -3.5% | 1.4
CN(C)c1cccc(C(=O)OCC(=O)N(C)c2ccccc2)c1 | -4.8 | 0.9% | 5.6% | -5.7% | 5.4% | 7.2
SMILES | Shiga inhibitor | Tb PYK inh | FBPA Giardia inh | Sm TGR inh | LmPK inh | CHX counter
Cc1ccc(SCC(=O)NC2CCCCCC2)cc1 | 66.7* | -4.9% | . | -0.8% | -3.0% | 29.8*
O=C(Nc1ccc(F)c(Cl)c1)c1cc(S(=O)(=O)N2CCCc3ccccc32)ccc1F | . | 5.4% | . | -11.8% | . | .
Cc1ccc(C(=O)Nc2ccc(F)cc2F)o1 | 34.4 | 5.7% | -3.6% | -4.7% | -23.5% | 43.8*
Cc1ccc(C(C(=O)NCc2ccco2)N(Cc2ccco2)C(=O)CNC(=O)c2ccco2)cc1 (stereo not drawn) | 4.5 | -17.2% | -2.5% | 44.7µM* | 3.2% | 6.1
Cn1c(SCC(=O)NCCN2C(=O)CSC2=O)nnc1-c1ccccc1 | -5.5 | 2.7% | 4.9% | 5.9% | -0.3% | -2.8
Cc1ccc(-c2c(C(=O)N3CCN(c4ccc(F)cc4)CC3)oc(=O)c3ccccc23)cc1 | . | -0.5% | . | -0.1% | . | .
CCN(CC)C(=O)Oc1ccc(Br)c2ccccc12 | -4.5 | -6.0% | -6.3% | 2.3% | 0.4% | 1.3
C/C(Cn1nnc([N+](=O)[O-])n1)=N\NC(=O)c1ccc(O)cc1 | 61.9* | -4.4% | ? | -13.5% | 5.5% | 22.9*
O=C(NCCCCc1ccccc1)c1ccccc1Cl | 57.6* | -0.5% | -1.2% | -7.4% | -5.0% | 23.9*
O=C(NCCCO)/C(=C\c1ccco1)NC(=O)c1ccc(Br)o1 | -1.3 | 4.4% | -22.3% | ? | 1.4% | -2.5
CCN(CC)C(=O)Oc1ccc2ccccc2c1Br | 75.7* | 2.9% | 1.4% | 1.6% | -0.4% | 25.4*
O=C(NCCc1ccccc1)c1ccccc1C(=O)NCCc1ccccc1 | . | -14.6% | . | . | . | .
N[C@@H](Cc1ccc(N(CCCl)CCCl)cc1)C(=O)O | . | 2.9% | . | 14.1µM* | . | .
CCCOc1cccc(C2c3c(oc4ccc(F)cc4c3=O)C(=O)N2CCCN2CCOCC2)c1 (stereo not drawn) | . | 0.6% | . | 1.9% | . | .
Cc1ccccc1C1=CCN(c2ncc(NC(=O)c3ccc(Cl)cc3)cc2C(=O)O)CC1 | . | 5.3% | . | 39.8µM* | . | .
CCc1ccc(Nc2nnc(SCC(=O)c3c(N)n(C4CC4)c(=O)[nH]c3=O)s2)cc1 | . | -1.1% | . | -6.6% | . | .
C=CC1CN(C(=O)OCC(Cl)(Cl)Cl)C2CC3c4ccc(OC)cc4NC3C3CC1C2CO3 (stereo not drawn) | . | -3.4% | . | . | . | .
COc1cc(N/N=C/c2ccc(N(C)C)cc2)ncn1 | 97.4* | -20.1% | -0.7% | 1.2%[57.1 µM] | ? | 44.8*
COCCNC(C(=O)Nc1ccc(C)cc1[N+](=O)[O-])c1ccccc1 (stereo not drawn) | 37.8 | -2.3% | -4.7% | -26.8% | 2.1% | 27.8*
N#CC(C#N)=NNc1ccc(S(=O)(=O)N2CCCC2)cc1 | -9.9 | 0.7% | 28.2% | 20µM* | -0.3% | -8.8
CCc1cc(C(=O)c2ccc(OC)cc2)c(N)s1 | 22.2 | -2.5% | -6.7% | -11.2% | -7.2% | 7.8

High-throughput results as filed in PubChem BioAssay.
